This note sets out measurements from PubChem BioAssay (EPA / NIEHS).

The nature of assay [1]: BSK_hDFCGF_SRB: Viability Assessment in the BioMAP Diversity Plus: hDFCGF Assay (AID 2283061).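 Further: cells exposed to compound for 24 h before the read.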 As to conditions: primary human foreskin fibroblasts. In outline:
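SRB-based viability read on primary human skin fibroblasts at 24 h: TCA fixation, 0.1% dye, 560 nm. Gain or loss of signal is fitted against the DMSO negative control.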

Read-out in assay [2]: TIMP metallopeptidase inhibitor 1 (TIMP1), TIMP1 (gene 7076)
Description: BSK_hDFCGF_TIMP1: BioMAP Diversity Plus: hDFCGF Assay for TIMP metallopeptidase inhibitor 1 (TIMP1) Biomarker Activity (AID 2283062). As to conditions: primary human foreskin fibroblasts; actives raise or lower the signal. The method, boiled down:
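Bidirectional curve fitting against DMSO baseline yielded this endpoint, based on ELISA detection of TIMP-1 in primary human foreskin fibroblasts exposed to compound for 24 h.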

Read-out in assay [3]: Monokine induced gamma interferon (MIG), CXCL9 (gene 4283)
The assay is described as follows: BSK_hDFCGF_MIG: BioMAP Diversity Plus: hDFCGF Assay for Monokine induced gamma interferon (MIG) Biomarker Activity (AID 2283063). As to conditions: primary human foreskin fibroblasts; actives raise or lower the signal. The method, boiled down: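 Endpoint derived by bidirectional fitting relative to DMSO; MIG quantified via ELISA in primary human foreskin fibroblasts harvested 24 h after dosing.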

Read-out in assay [4]: Matrix Metallopeptidase 1 (MMP1), MMP1 (gene 4312)
The assay is described as follows: BSK_hDFCGF_MMP1: BioMAP Diversity Plus: hDFCGF Assay for Matrix Metallopeptidase 1 (MMP1) Biomarker Activity (AID 2283064). As to conditions: primary human foreskin fibroblasts; actives raise or lower the signal. The method, boiled down:
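ELISA read-out of MMP1 from human foreskin fibroblasts (primary skin cells), 24 h post-dose. Gain or loss of signal was fitted bidirectionally versus DMSO negative control; cytotoxicity was checked by SRB in parallel cultures.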

Read-out in assay [5]: Vascular cell adhesion molecule 1 (VCAM1), VCAM1 (gene 7412)
Description: BSK_hDFCGF_VCAM1: BioMAP Diversity Plus: hDFCGF Assay for Vascular cell adhesion molecule 1 (VCAM1) Biomarker Activity (AID 2283065).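 On AC50: VCAM-1 protein level quantified by ELISA after 24 h chemical exposure.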 As to conditions: primary human foreskin fibroblasts; actives raise or lower the signal. The method, boiled down:
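Measured after 24 h chemical treatment of primary human skin fibroblasts, VCAM-1 was detected by ELISA and concentration-response analysed in both directions versus DMSO vehicle.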

Read-out in assay [6]: Plasminogen activator inhibitor-1 (PAI1), SERPINE1 (gene 5054)
The assay is described as follows: BSK_hDFCGF_PAI1: BioMAP Diversity Plus: hDFCGF Assay for Plasminogen activator inhibitor-1 (PAI1) Biomarker Activity (AID 2283066). As to conditions: primary human foreskin fibroblasts; actives raise or lower the signal. The method, boiled down: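 PAI-1 levels in human dermal foreskin fibroblasts were quantified by ELISA 24 h after dosing, with gain or loss analysed against DMSO. Overt cytotoxicity was checked by sulforhodamine B total-protein staining in parallel cultures.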

Read-out in assay [7]: Interferon-gamma inducible Protein 10 (IP10), CXCL10 (gene 3627)
Description: BSK_KF3CT_IP10: BioMAP Diversity Plus: KF3CT Assay for Interferon-gamma inducible Protein 10 (IP10) Biomarker Activity (AID 2283068). As to conditions: primary human keratinocytes with fibroblasts; actives raise or lower the signal. The method, boiled down:
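Human keratinocyte plus foreskin fibroblast primary co-culture exposed to test chemical for 24 h; IP-10 measured by ELISA. Concentration-response fitted bidirectionally against DMSO control as baseline.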

Assay [8] in a line: BSK_KF3CT_SRB: Viability Assessment in the BioMAP Diversity Plus: KF3CT Assay (AID 2283069).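 Further: read 24 h after compound addition; fitted for both signal gain and loss against DMSO baseline.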 As to conditions: primary human keratinocytes with fibroblasts. The method, boiled down: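 SRB read-out at 560 nm (0.1% stain, TCA-fixed cells) gauges overt cytotoxicity in a human skin keratinocyte–fibroblast co-culture 24 h post-dosing. Signal change was fitted bidirectionally relative to DMSO control.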

Read-out in assay [9]: Interleukin-1 alpha (IL1a), IL1A (gene 3552)
Description: BSK_KF3CT_IL1a: BioMAP Diversity Plus: KF3CT Assay for Interleukin-1 alpha (IL1a) Biomarker Activity (AID 2283070). As to conditions: primary human keratinocytes with fibroblasts; actives raise or lower the signal. In outline: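 Primary skin co-culture (keratinocytes, foreskin fibroblasts), 24 h exposure; ELISA for IL-1a; bidirectional curve fit vs DMSO.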

Read-out in assay [10]: Intercellular Adhesion Molecule 1 (ICAM1), ICAM1 (gene 3383)
Description: BSK_KF3CT_ICAM1: BioMAP Diversity Plus: KF3CT Assay for Intercellular Adhesion Molecule 1 (ICAM1) Biomarker Activity (AID 2283067). As to conditions: primary human keratinocytes with fibroblasts; actives raise or lower the signal. In outline:
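Bidirectional curve fitting against a DMSO baseline was applied to ICAM-1 ELISA signal from primary human skin co-cultures harvested 24 h after treatment, with SRB staining of parallel wells for overt cytotoxicity.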

Values joined by “and” are separate entries in the source; they are usually repeats but may differ in a detail not shown here. Equal values may be shown once. More than one record can exist for a structure, and the calls need not agree. Active and inactive are the calls of the source. How the source made its calls: active means hit-call score of the fitted dose curve at least 0.9, where 1 is the maximum; inactive means score below 0.9.

In the case of `O=S(=O)(OCC(F)(F)F)C(F)(F)C(F)(F)C(F)(F)C(F)(F)F`, the outcome in [1], in [2], in assay [3], in assay [4], in [5] and in assay [6] was inactive. The outcome in assay [7], in assay [8] and in assay [9] was inactive.
The term AC50 denotes the concentration giving half of the maximal activity seen. For the compound `O=C(O)CCC(F)(F)C(F)(F)C(F)(F)C(F)(F)C(F)(F)C(F)(F)C(F)(F)F`, the AC50 in assay [1] was 2.25 µM (active). Also, the outcome in assay [1], in assay [2], in [3], in assay [4], in assay [5] and in [6] was inactive. For the same compound, the outcome in [10], in assay [7], in assay [8] and in assay [9] was inactive.
With `Brc1nc2ccccc2s1`, the outcome in assay [1], in assay [2], in [3], in [4], in assay [5] and in assay [6] was inactive. Besides, the result in assay [10], in assay [7], in [8] and in assay [9] was inactive.
Turning to `O=C1C=CC(=O)N1c1ccc(Cc2ccc(N3C(=O)C=CC3=O)cc2)cc1`, the AC50 in assay [1] was 1.91 µM (active); in [2], 2.7 µM (active); in [3] it was 3.48 µM (active); in [4], 1.99 µM (active); in assay [5] it was 1.5 µM (active); in [6] it was 2.48 µM (active). Also, the AC50 in assay [10] is 3.64 µM (active); in assay [7] it was 6.7 µM (active); in assay [8], 1.97 µM (active); in assay [9] it was 2.69 µM (active).
Consider `Nc1cc([N+](=O)[O-])cc(Cl)c1O`, for which the result in assay [1], in assay [2], in assay [3], in [4], in assay [5] and in assay [6] was inactive. The result in assay [7], in assay [8] and in assay [9] was inactive.
For `OCC(F)(F)C(F)(F)C(F)(F)C(F)(F)C(F)(F)C(F)(F)CO`, the result in assay [1], in assay [2], in assay [3], in assay [4], in [5] and in assay [6] was inactive. Moreover, the result in assay [7], in assay [8] and in assay [9] was inactive.
For `Cc1ccc(S(=O)(=O)C(I)I)cc1`, the AC50 in [1] was 2.63 µM (active); in assay [2], 1.62 µM (active); in [3], 2.68 µM (active); in assay [4], 2.22 µM (active); in [5] it was 0.942 µM (active); in [6], 2.41 µM (active). Also, the results for the AC50 in assay [7], in assay [8] and in assay [9] were 7.09 µM (active), 5.19 µM (active) and 2.47 µM (active), respectively.
For the compound `CCN(CC)c1ccc2c(c1)Oc1cc(N(CC)CC)ccc1C21OC(=O)c2ccccc21`, the result in assay [1], in assay [2], in assay [3], in [4], in assay [5] and in assay [6] was inactive. Besides, the outcome in assay [7], in assay [8] and in assay [9] was inactive.
With `O=C(O)C(F)(F)OC(F)(F)C(F)(F)OC(F)(F)C(F)(F)OC(F)(F)F`, the outcome in assay [1], in assay [2], in assay [3], in assay [4], in [5] and in assay [6] was inactive. Moreover, the outcome in assay [7], in assay [8] and in assay [9] was inactive.
Take `O=C(O)CCC(F)(F)C(F)(F)C(F)(F)F`: the result in assay [1], in assay [2], in assay [3], in assay [4], in [5] and in assay [6] was inactive. In addition, the outcome in assay [7], in assay [8] and in assay [9] was inactive.
`CC1=CC2C3C=CC(C3)C2C1C` (stereo unspecified): the outcome in [1], in assay [2], in assay [3], in [4], in [5] and in [6] was inactive. Moreover, the outcome in assay [7], in assay [8] and in assay [9] was inactive.
Regarding `O=C(Cl)C(F)(F)C(F)(F)C(F)(F)C(F)(F)C(F)(F)C(F)(F)F`, the result in [1], in [2], in [3], in assay [4], in assay [5] and in assay [6] was inactive. Further, the outcome in assay [7], in assay [8] and in [9] was inactive.
For `NC(O)(C(F)(F)F)C(F)(F)F`, the result in assay [1], in assay [2], in assay [3], in assay [4], in assay [5] and in [6] was inactive. The outcome in assay [7], in [8] and in [9] was inactive.
Turning to `C=CC(=O)OCC(F)(F)C(F)(F)C(F)(F)COC(=O)C=C`, the AC50 is 2.51 µM (active) and 2.73 µM (active) in [1]; 2.37 µM (active) and 737 nM (active) in assay [2]; 918 nM (active) and 499 nM (active) in assay [3]; 5.8 µM (active) and 4.94 µM (active) in [4]; 2.35 µM (active) and 1.96 µM (active) in assay [5]; 3.85 µM (active) and 3.09 µM (active) in [6]. The AC50 in assay [7] was 28.4 µM (active) and 17.6 µM (active); in assay [8] it was 36.6 µM (active) and 41.6 µM (active); in assay [9], 30 µM (active) and 5.95 µM (active).
In the case of `CCN(CC)c1ccc(C=O)cc1`, the result in [1], in [2], in assay [3], in assay [4], in assay [5] and in assay [6] was inactive. Further, the result in assay [7], in assay [8] and in [9] was inactive.
In the case of `O=C(O)C(F)(F)C(F)(F)C(F)(F)OC(F)(F)F`, the outcome in assay [1], in assay [2], in assay [3], in assay [4], in assay [5] and in assay [6] was inactive. Further, the result in assay [7], in assay [8] and in assay [9] was inactive.
For the compound `C=C(C)C(=O)OCC(F)(F)C(F)(F)C(F)(F)C(F)F`, the result in assay [1], in assay [2], in assay [3], in assay [4], in assay [5] and in [6] was inactive. The outcome in assay [7], in assay [8] and in assay [9] was inactive.
In the case of `O=S(=O)(Cl)C(F)(F)C(F)(F)C(F)(F)C(F)(F)C(F)(F)C(F)(F)C(F)(F)C(F)(F)F`, the result in [1], in [2], in assay [3], in [4], in assay [5] and in [6] was inactive. Besides, the outcome in [8] and in assay [9] was inactive. For the same compound, the AC50 in assay [7] was 34.8 µM (active) and 32.5 µM (active).
